21 molecules from PubChem BioAssay can be followed below.

Activity calls are given as the source filed them. Unless noted, how the calls were made is not given here.

The test system of assay [1] is XIP peptide (Xip251-270) binding. Briefly: XIP fragment 251-270 binding compounds – biochemical, small-molecule microarray, fluorescence 635/667 nm, 0.1 µg/mL protein, primary screen (AID 1182). Conditions: fluorescent protein binding, 635 nm, higher = more signal, called active from +8 up or from −8 down.
For the next assay, the system named is XIP peptide (Xip251-270). Description: compounds binding XIP fragment 251-270 – biochemical, small-molecule microarray, fluorescence 635/667 nm, 0.5 µg/mL protein, primary screen (AID 1183). Conditions: fluorescence 635 nm, higher = more signal.
Assay [2] can be described thus: blood-stage malaria parasite viability loss – strain 3D7, DAPI fluorescence, 100 nL, primary screen (AID 1184).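 Further: parasites grown inside human red blood cells in medium with human serum.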 The settings on record: P. falciparum 3D7 growth, 3 d, higher = more signal.
The target of assay [3] is Homeobox protein Hox-A13 (Mus musculus) (UniProt Q62424). Description: disruptors of Hoxa13 oligonucleotide interaction – biochemical, fluorescence polarization, labeled oligonucleotide, primary screen (AID 1185). Conditions: Hoxa13:DNA binding, 15 min, higher = more signal, called active from +8 up or from −8 down. A general note: Fluorescence polarisation rises when a labelled molecule tumbles more slowly, as on binding a larger partner.
Homeobox protein Hox-A13 (Mus musculus), sequence (Q62424 whole entry, looked up): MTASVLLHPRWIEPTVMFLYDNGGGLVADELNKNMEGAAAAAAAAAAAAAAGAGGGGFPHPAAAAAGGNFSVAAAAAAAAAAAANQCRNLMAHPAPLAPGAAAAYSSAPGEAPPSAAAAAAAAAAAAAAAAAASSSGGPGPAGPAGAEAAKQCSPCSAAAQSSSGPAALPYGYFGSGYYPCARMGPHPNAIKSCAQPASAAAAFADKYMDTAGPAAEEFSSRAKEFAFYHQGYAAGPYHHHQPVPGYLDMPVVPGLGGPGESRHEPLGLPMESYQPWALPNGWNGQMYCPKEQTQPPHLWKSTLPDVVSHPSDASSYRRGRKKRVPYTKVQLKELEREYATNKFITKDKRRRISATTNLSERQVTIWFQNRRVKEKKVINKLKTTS

A short description of assay [4]: blockers of DNA damage checkpoint Chk1 activation – imaging, HeLa, hydroxyurea, phospho-Chk1 antibody, percent positive cells, primary screen (AID 1186). Conditions: hydroxyurea-induced phospho-Chk1 immunofluorescence imaging, higher = more signal.
The nature of assay [5]: blockers of DNA damage checkpoint Chk1 activation – imaging, HeLa, hydroxyurea, phospho-Chk1 nuclear intensity, primary screen (AID 1187). Conditions: hydroxyurea-induced phospho-Chk1 immunofluorescence imaging, higher = more signal.

Regarding `O=C(NCC(F)(F)F)[C@@H]1c2ccccc2C(=O)N(Cc2cc(F)cc(C(F)(F)F)c2)[C@H]1c1ccc(CO)cc1`, the values for the composite z-score (in assay [1]; in the assay with XIP peptide (Xip251-270)) were 0.0811 (inactive) and 0.663, respectively. For the same molecule, the z-score is -1.25 in assay [2], -2.64 (inactive) in assay [3], -0.0626 (inactive) in assay [4] and -0.205 (inactive) in assay [5].
For the molecule `COC(=O)[C@@]1(Cc2ccc(OC)cc2)[C@H]2c3cc(C(=O)N4CCCC4)n(Cc4c(-c5ccccc5)noc4C)c3C[C@H]2CN1C(=O)c1ccccc1`, the composite z-score in assay [1] is 2.97 (inactive); in the assay on XIP peptide (Xip251-270) it was 0.473. The z-score in assay [2] was -1.3; in assay [3] it was -3.25 (inactive); in assay [4], -0.279 (inactive); in assay [5], -0.313 (inactive).
Consider `C=CCOC(=O)[C@H]1[C@@H]2C(=O)O[C@@H](c3ccccc3)[C@@H](c3ccccc3)N2[C@@H](c2ccc(OCCOC(=O)[C@@H]3C[C@@H]4C(=O)N5CCC[C@H]5C(=O)N4[C@@H]3c3ccc(O)cc3)cc2)[C@]12C(=O)Nc1ccc(I)cc12`, for which the composite z-score was 0.773 (inactive) in assay [1] and 0.787 in the assay with XIP peptide (Xip251-270). Also, the z-score was -1.64 in assay [2], 2.54 (inactive) in assay [3], 0.651 (inactive) in assay [4] and 0.571 (inactive) in assay [5].
As for `C=CCOC(=O)[C@H]1[C@@H]2C(=O)O[C@@H](c3ccccc3)[C@@H](c3ccccc3)N2[C@@H](c2ccc(OCCOC(=O)[C@@H]3C[C@@H]4C(=O)N[C@@H](CCCCNC(C)=O)C(=O)N4[C@@H]3c3ccc(O)cc3)cc2)[C@]12C(=O)Nc1ccc(I)cc12`, the composite z-score in assay [1] is 0.875 (inactive); in the assay on XIP peptide (Xip251-270), 0.811. The z-score is -1.96 in assay [2], -0.356 (inactive) in assay [3], -0.235 (inactive) in assay [4] and 0.0348 (inactive) in assay [5].
For the molecule `COC(=O)[C@@]1(Cc2ccc(F)cc2)[C@H]2c3cc(C(=O)N(C)C)n(CCc4ccc(O)c(OC)c4)c3C[C@H]2CN1C(=O)c1ccccc1`, the composite z-score is -0.327 (inactive) in assay [1] and -0.277 with XIP peptide (Xip251-270). The z-score in assay [2] is 0.845; in assay [3] it was -0.562 (inactive); in assay [4] it was -0.47 (inactive); in assay [5], -0.964 (inactive).
With `CC(C)C(=C=CC[C@H](O)c1ccc(OCCO)cc1)C[C@H](O)c1ccccn1`, the figures for the composite z-score (in assay [1]; in the assay with XIP peptide (Xip251-270)) were -0.0991 (inactive) and 0.909, respectively. For the same molecule, the z-score in assay [2] is -2.06; in assay [3], -5.38 (inactive); in assay [4] it was -0.0725 (inactive); in assay [5], 0.223 (inactive).
On to `C=CCNC(=O)[C@@H]1[C@H]2C(=O)O[C@H](c3ccccc3)[C@H](c3ccccc3)N2[C@H](c2ccc(O)cc2)[C@@]12C(=O)N(C(=O)OCCOC)c1ccc(C#CC3(O)CCCCCC3)cc12`, for which the composite z-score in assay [1] was 0.0275 (inactive); with XIP peptide (Xip251-270), 0.557. Moreover, the z-score in assay [2] was 0.359; in assay [3], 0.16 (inactive); in assay [4], -0.209 (inactive); in assay [5] it was -0.468 (inactive).
`CCCCO[C@H]1C[C@H]2C(I)=C[C@@H]1C(=O)[C@]21CO1`: the composite z-score is -0.178 (inactive) in assay [1] and 0.08 with XIP peptide (Xip251-270). The z-score was 1.06 in assay [2], -1.07 (inactive) in assay [3], 0.187 (inactive) in assay [4] and -0.0533 (inactive) in assay [5].
Regarding `CCOC(=O)C1CCCCN1` (stereo unspecified), the values for the composite z-score (in assay [1]; in the assay with XIP peptide (Xip251-270)) were -0.679 (inactive) and -0.0839, respectively. Also, the z-score in assay [2] was 1.57; in assay [3] it was 0.65 (inactive); in assay [4], 0.0889 (inactive); in assay [5], 0.0121 (inactive).
For the molecule `COC1OC[C@]2(C)[C@H]3C4=C(CN2C(=O)OC(C)(C)C)[C@H](C)C(CO)C(CO)C4CC[C@@H]13` (stereo partly specified), the composite z-score in assay [1] is 1.48 (inactive); in the assay with XIP peptide (Xip251-270), 0.745. Moreover, the z-score in assay [2] was -0.892; in assay [3], -4.97 (inactive); in assay [4] it was 0.495 (inactive); in assay [5] it was -0.0531 (inactive).
In the case of `CCCC[C@@H]1C[C@H]1[C@@H](NC(=O)Cc1ccccc1)c1ccc(-c2ccccc2)cc1`, the composite z-score in assay [1] was 0.33 (inactive); in the assay with XIP peptide (Xip251-270), -0.135. Besides, the z-score is -0.456 in assay [2], -0.559 (inactive) in assay [3], -0.584 (inactive) in assay [4] and -0.541 (inactive) in assay [5].
In the case of `COC(=O)c1c(CC[C@@H](CO)NC(=O)N2CCC[C@H]2Cn2cc(Cc3ccccc3)nn2)oc(C(C)=O)c1C(=O)OC`, the composite z-score was 2.25 (inactive) in assay [1] and 0.889 in the assay with XIP peptide (Xip251-270). Moreover, the z-score is -0.547 in assay [2], -3.88 (inactive) in assay [3], -0.358 (inactive) in assay [4] and -0.522 (inactive) in assay [5].
With `COC(=O)[C@@]1(Cc2ccc(OC)cc2)[C@H]2c3cc(C(=O)N4CCCC4)n(Cc4cccc5ccccc45)c3C[C@H]2CN1C(=O)c1ccccc1`, the figures for the composite z-score (in assay [1]; with XIP peptide (Xip251-270)) were 0.0014 (inactive) and 0.658, respectively. For the same molecule, the z-score in assay [2] was -1.58; in assay [3], -1.44 (inactive); in assay [4] it was -0.491 (inactive); in assay [5], -0.684 (inactive).
On to `COC(=O)[C@@]1(Cc2ccc(F)cc2)[C@H]2c3cc(C(=O)N(C)C)n(Cc4cc(F)cc5c4OCOC5)c3C[C@H]2CN1C(=O)c1ccccc1`, for which the values for the composite z-score (in assay [1]; with XIP peptide (Xip251-270)) were 1.21 (inactive) and 0.628, respectively. The z-score in assay [2] was -1.54; in assay [3], -2.73 (inactive); in assay [4], -0.909 (inactive); in assay [5] it was -0.669 (inactive).
As to `Cc1ccc(S[C@]2(C(=O)NCCCN(C)C)CC(=O)N(C3CCCCC3)[C@@H]2c2ccc(CO)cc2)cc1`, the figures for the composite z-score (in assay [1]; with XIP peptide (Xip251-270)) were 0.332 (inactive) and 0.0388, respectively. Also, the z-score in assay [2] is -1.54; in assay [3], -1.9 (inactive); in assay [4], 0.487 (inactive); in assay [5] it was 0.866 (inactive).
In the case of `COc1ccc([Si](C)(C)[C@@H]2[C@@H](CCn3cc([C@H](O)c4ccccc4)nn3)O[C@]3(C(=O)N(Cc4ccc(N5CCC5=O)cc4)c4ccccc43)[C@H]2C)cc1`, the composite z-score in assay [1] was -0.325 (inactive); with XIP peptide (Xip251-270), 0.641. In addition, the z-score in assay [2] is -2.47; in assay [3], -2.32 (inactive); in assay [4], -0.169 (inactive); in assay [5] it was 0.663 (inactive).
Turning to `COc1ccccc1CN1C(=O)c2ccccc2[C@@]2(Cc3ccccc3N(CC(F)(F)F)C2=O)[C@@H]1c1ccc(CO)cc1`, the composite z-score in assay [1] was 0.182 (inactive); with XIP peptide (Xip251-270), 0.555. For the same molecule, the z-score is -0.384 in assay [2], -0.814 (inactive) in assay [3], 0.149 (inactive) in assay [4] and 0.312 (inactive) in assay [5].
With `CCOC(=O)C[C@H]1[C@H](OC(=O)Cc2ccc3c(c2)OCO3)[C@@H](NC(=O)Cc2ccc(OC)cc2)c2cc(OCCCO)ccc2N1C(=O)c1ccc2ccccc2n1`, the composite z-score in assay [1] is -0.16 (inactive); in the assay on XIP peptide (Xip251-270) it was 0.0481. In addition, the z-score in assay [2] was -0.919; in assay [3], -3.37 (inactive); in assay [4], -0.996 (inactive); in assay [5], -0.347 (inactive).
Regarding `O=C1C2C=CC(C(O)c3ccc(F)cc3)N(n3cnnc3)C2C(=O)N1Cc1ccccc1` (stereo unspecified), the composite z-score in assay [1] is 0.34 (inactive); with XIP peptide (Xip251-270) it was 0.854. Also, the z-score in assay [2] is -1.09; in assay [3], -0.994 (inactive); in assay [4], 0.0044 (inactive); in assay [5], -1.28 (inactive).
For the molecule `COC(=O)c1ccc([C@H](NC(=O)c2ccco2)[C@]2(C)C[C@H]2C2CCCCC2)cc1`, the composite z-score in assay [1] is -0.235 (inactive); with XIP peptide (Xip251-270) it was -0.727. In addition, the z-score in assay [2] is -0.414; in assay [3], -2.66 (inactive); in assay [4], 0.089 (inactive); in assay [5], -0.229 (inactive).
With `CCCCC(O)C1C=CC2C(=O)N(c3ccccc3)C(=O)C2N1Nc1ccc(C(C)C)cc1` (stereo unspecified), the composite z-score was -0.0775 (inactive) in assay [1] and 0.706 with XIP peptide (Xip251-270). Besides, the z-score in assay [2] is -0.243; in assay [3] it was -2.48 (inactive); in assay [4] it was -0.638 (inactive); in assay [5], -1.2 (inactive).
